In PubChem BioAssay (NCATS):
Records with an inconclusive call do not appear. A number with no mark means an inactive call. Calls follow the shape of the dose curve; as a rule, active = well fitted cell-killing curve with a large enough effect; inconclusive = small, poorly fitted or top-dose-only effect, or effect the other way; inactive = flat fitted curve, though single readings scatter.

Assay: Cell Viability - HUV-EC-C (AID 542);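 also: cells exposed to compound for 40 hours; nearly all actives have a fitted effect of over 35% in size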
Settings: HUV-EC-C endothelial cell viability, qHTS; series mostly up to 92.2 µM; activity change, negative = cytotoxicity: at the top concentration
Procedure, shortened: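 Decrease in cellular ATP, quantified by luciferase luminescence, reflects toxicity in normal human vascular endothelial HUV-EC-C cells given compound for 40 hr in complete culture medium. Values are AC50s from concentration-response curves.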
% is scaled to controls: 0 for no effect and ±100 for the full control effect.

| Compound | activity change, negative = cytotoxicity |
| --- | --- |
| C[C@@H]1CC2(OC3C[C@@]4(C)C5=CC[C@H]6C(C)(C)C(O[C@@H]7OC[C@@H](O)[C@H](O)[C@H]7O)CC[C@@]67C[C@@]57CC[C@]4(C)C31)OC(O)C1(C)OC21 (stereo not given in full) | -7.71% |
| CC(C)(C)OC=O | -0.283% |
| Cc1ccccc1C#N | -1.5% |
| C=Cc1ccccc1C=C | 1.03% |
| CC(C)=CCC/C(C)=C/C=O | -6.26% |
